HT1080 IDH1KD tx: toxicity to HT-1080 IDH1 knockdown cells (counter line). HT-1080 IDH1 knockdown viability, ATP luminescence, 48 h. Potency, µM (doses to about 46.1 µM), usual class: cytotoxic. 360,000 compounds, 2% hits. AID 686971
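% activity derives from luminescence (CellTiter-Glo), normalised to DMSO and no-cell wells. HT-1080-IDH1KD cells, 750/well, had 48 h compound exposure at 37 °C.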
HT1080NT lethal: kills 2HG-producing HT-1080-NT fibrosarcoma cells; HT-1080-NT fibrosarcoma viability, CellTiter-Glo ATP luminescence, 48 h; Potency, µM (top dose mostly 46.1 µM), most hits filed as cytotoxic; 360,000 compounds, 1.6% hits; AID 686970;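 also: NT is the 2HG producing partner of a matched IDH1 knockdown line; nearly all actives have a fitted effect of over 55% in size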
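Luminescent CellTiter-Glo readout after 48 hours of compound exposure at 37 degrees C defined viability of HT-1080-NT cells. Activity was normalized to DMSO wells and cell-free media wells; concentration-response curves were fitted and assigned curve classes.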
TDP1 cell CPT: growth inhibition of DT40 Tdp1-/-;hTDP1 cells with camptothecin (screen for TDP1 inhibitors); chicken DT40 Tdp1-/-;hTDP1 cells + 20 nM CPT, ATP luminescence, 48 h; Potency, µM (top dose mostly 46.2 µM), most hits filed as inhibitors; AID 686979; 420,000 compounds, 12% hits; also: nearly all actives have a fitted effect of over 55% in size
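Chicken DT40 Tdp1-/- cells complemented with human TDP1, 400 cells/well, exposed to compounds plus 20 nM camptothecin for at least 48 h at 37 C; viability read as ATP content by CellTiter-Glo luminescence.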
TDP1 cell noCPT: qHTS for Inhibitors of human tyrosyl-DNA phosphodiesterase 1 (TDP1): qHTS in cells in absence of CPT | DT40 Tdp1-/- hTDP1 cells, no CPT, ATP luminescence, 48 h | 420,000 compounds, 15% hits | Potency, µM (titrated, usually from 46.2 µM), actives largely listed as inhibitors | AID 686978, 2013; also: nearly all actives have a fitted effect of over 55% in size
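Growth of hTDP1-complemented DT40 Tdp1-knockout cells is measured by ATP luminescence after at least 48 hr compound exposure at 37 °C, with DMSO substituting for the 20 nM CPT used in the parallel screen.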
IL1B secr inh: blocks inflammasome-driven IL-1 beta release | THP-1 LPS/ATP IL-1B secretion, AlphaLISA, 16 h; active compounds read low | activity change, % at 57.5 µM | 360,000 compounds, 4.7% hits | AID 743279; in the data active = activity change below about -50%; inconclusive = mostly about -30% to -49%
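THP-1 cells pretreated 1 hr with compounds (up to 57.5 uM final), then stimulated with LPS (250 ng/mL final) plus ATP (1.25 mM final); secreted IL-1B measured by AlphaLISA after 16 hr, decreased signal indicating inhibition.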
Each line names hits and unclear results; the compound was inactive in the other large screens. Only some compounds are listed: those with a hit (about 19% of all), similar ones and a draw of the others. Unless noted, calls follow the shape of the dose curve; as a rule, active = well fitted curve in the direction sought with a large enough effect; inconclusive = small, poorly fitted or top-dose-only effect, or another doubt; inactive = no such curve, though single readings can be large; an effect the other way counts as inactive or inconclusive.

NC(=O)CSc1nc2ccccc2c(=O)n1-c1ccccc1	none
O=C(O)c1cc(N2C(=O)C=CC2=O)cc(N2C(=O)C=CC2=O)c1	none
CN(C(=O)CSCC(=O)O)C1CCCCC1	none
CCCN(CCC)CCNC(=O)c1cc(Sc2ccc(Cl)cc2)nc2ccccc12	TDP1 cell CPT 16µM, TDP1 cell noCPT 18µM (no result: HT1080 IDH1KD tx, HT1080NT lethal, IL1B secr inh)
Cc1ccc(Sc2ccc(N3CCC(C(=O)Nc4ccc(Cl)cc4)CC3)nn2)cc1	TDP1 cell CPT 15µM, TDP1 cell noCPT 18µM (no result: HT1080 IDH1KD tx, HT1080NT lethal, IL1B secr inh)
C=C(C)CSc1nc2sc3c(c2c(=O)n1-c1ccc(C)cc1)CCN(C)C3	TDP1 cell CPT 18µM, TDP1 cell noCPT 12µM
COc1ccc(OC)c(NC(=O)Nc2nnc(COCCO)s2)c1	none
CCOc1ccc(N2C(=O)CNC2=S)cc1	none
Cc1ccc(NC(=O)CCN2CCN(C/C=C/c3ccccc3)CC2)cc1C	TDP1 cell CPT inconclusive, TDP1 cell noCPT inconclusive, IL1B secr inh -53.1
O=C(NNc1ccccc1)c1ccc(Cl)c(Cl)c1	HT1080NT lethal inconclusive
CC1=NN(C(=O)c2ccc(Cn3cc([N+](=O)[O-])cn3)cc2)C(O)(C(F)(F)F)C1 (centres undefined)	TDP1 cell CPT 1.8µM, TDP1 cell noCPT 3.7µM
Cc1ccccc1Cn1c(C(=O)OC(C)C)cc2c1ccn2C	TDP1 cell CPT inconclusive, TDP1 cell noCPT inconclusive
Clc1ccc2c(c1)-c1ccccc1C1=NCCN12	HT1080 IDH1KD tx 18µM, HT1080NT lethal inconclusive, TDP1 cell noCPT 1.6µM, IL1B secr inh -103
Cc1c(N2C(=O)CSC2=S)c(=O)n(-c2ccccc2)n1C	TDP1 cell CPT inconclusive, TDP1 cell noCPT inconclusive, IL1B secr inh -77
COc1ccc(NC(=O)C2CC2(Cl)Cl)cc1S(=O)(=O)N1CCCCC1 (centres undefined)	TDP1 cell CPT inconclusive, TDP1 cell noCPT inconclusive
CCn1nnc2cc(C(=O)Nc3cc(OC)cc(OC)c3)ccc21	none
Cc1cc2cc(CN(Cc3cccs3)C(c3nnnn3C(C)(C)C)C(C)C)c3nnnn3c2cc1C (centres undefined)	TDP1 cell CPT 15µM, TDP1 cell noCPT 9.2µM
c1ccc(SCc2cn(C[C@H]3CC[C@@H]([C@@H]4CC[C@H](Cn5cc(CSc6ccccc6)nn5)O4)O3)nn2)cc1	TDP1 cell CPT inconclusive, TDP1 cell noCPT 16µM
COc1cccc(S(=O)(=O)NCc2ccc(C(=O)N3CCN(Cc4ccccc4)CC3)cc2)c1	TDP1 cell CPT inconclusive, IL1B secr inh -67
CCCn1c2ccc(C)cc2c2nnc(SCCN3CCOCC3)nc21	HT1080 IDH1KD tx inconclusive, HT1080NT lethal inconclusive, TDP1 cell CPT inconclusive, TDP1 cell noCPT 16µM, IL1B secr inh -61
Cc1ccc(/C=N/Nc2ncc(Cl)cc2Cl)s1	HT1080 IDH1KD tx 7.1µM, HT1080NT lethal 6.3µM, TDP1 cell CPT inconclusive, TDP1 cell noCPT inconclusive
COc1cc(/C=C/C(=O)NC(C)CCc2ccccc2)cc(OC)c1OC (centres undefined)	TDP1 cell CPT inconclusive, TDP1 cell noCPT inconclusive
Cn1c(=O)c2c(nc(NCCNC(=O)c3ccco3)n2Cc2ccccc2)n(C)c1=O	TDP1 cell CPT inconclusive, TDP1 cell noCPT inconclusive
COCCNC(=O)c1c(N)n(-c2cccc(C)c2)c2nc3ccccc3nc12	TDP1 cell CPT inconclusive, TDP1 cell noCPT inconclusive, IL1B secr inh -53
CC(C)c1ccc(NC(=O)CN2C(=O)NC(Cc3c[nH]c4ccccc34)C2=O)cc1 (centres undefined)	HT1080 IDH1KD tx inconclusive, HT1080NT lethal inconclusive, TDP1 cell CPT inconclusive, TDP1 cell noCPT 16.4µM, IL1B secr inh -58.9
CCC(=O)N1CCC1(C)C(=O)Nc1ccc(C)c(C)c1 (centres undefined)	none
CCCN1CCC(=O)N([C@H](CN=[N+]=[N-])CC(C)C)CC1	TDP1 cell CPT inconclusive
N#CC1=C(N)N2C(=C(C#N)C13CCN(Cc1ccccc1)CC3)Nc1ccccc12	none
CC(=O)c1cccc(-c2cnc3c(NC=O)cc(-c4ccc(F)cc4)cn23)c1	HT1080 IDH1KD tx inconclusive, TDP1 cell CPT 16µM, TDP1 cell noCPT inconclusive
COCCNC(=O)/C=C/c1c(Cl)cccc1Cl	none
O=C(NC1CCCC1)C(c1cccs1)N(Cc1ccco1)C(=O)Cn1nnc(-c2cccs2)n1 (centres undefined)	TDP1 cell CPT 21µM, TDP1 cell noCPT inconclusive
COc1ccc(C)cc1NC(=O)Nc1cccc(C)c1	none
CC1C/C(=N/NC(=O)c2cccc(F)c2)c2ccc(O)cc2C1 (centres undefined)	TDP1 cell CPT 22.4µM, TDP1 cell noCPT inconclusive
COc1cccc(-c2cnc3c(NC(C)=O)cc(-c4ccc(C(=O)NC5CC5)cc4)cn23)c1	HT1080 IDH1KD tx 20.6µM, HT1080NT lethal 18.4µM, TDP1 cell CPT inconclusive, TDP1 cell noCPT 13µM, IL1B secr inh inconclusive
COc1ccccc1NS(=O)(=O)c1cc(N)ccc1N1CCCC1	TDP1 cell CPT inconclusive, TDP1 cell noCPT inconclusive
COC(=O)[C@@]12CCCCN1[C@H](c1ccc(-c3ccc(OC)cc3)c(OC)c1)[C@@H]1C(=O)N(C)C(=O)[C@@H]12	TDP1 cell CPT 20.6µM, TDP1 cell noCPT inconclusive
Cc1cccc(N2CCN(C(=O)CCc3c(C)nc4c(c3C)c(=O)n(C)c(=O)n4C)CC2)c1C	TDP1 cell noCPT inconclusive (no result: HT1080 IDH1KD tx, HT1080NT lethal, IL1B secr inh)
COC(=O)c1ccccc1NC(=O)c1cccc(COc2ccccc2Cl)c1	HT1080 IDH1KD tx inconclusive, HT1080NT lethal inconclusive, TDP1 cell CPT 9.2µM, TDP1 cell noCPT 8.2µM
CCOC(=O)N(C)[C@H]1C[C@H]2c3[nH]c4ccccc4c3CCN2C[C@H]1[C@H](C)O	TDP1 cell CPT inconclusive, TDP1 cell noCPT inconclusive
CCOC(=O)N1CCC(N(C(=O)Nc2cccc(OC)c2)C(C)CC)CC1 (centres undefined)	TDP1 cell CPT 21µM, TDP1 cell noCPT 10µM
COc1ccccc1N1CCN(CCOc2c(OC)cccc2OC)CC1	TDP1 cell CPT 18µM, TDP1 cell noCPT inconclusive
CC1CCC2(CC1)NC(=O)N(CC(=O)N1CCOCC1)C2=O (centres undefined)	none
CN(Cc1ccccc1)C(=O)c1cccc(NC(=O)Cc2ccc(NC(=O)C3CCCN(C(=O)C4CCCCC4)C3)cc2)c1 (centres undefined)	TDP1 cell CPT 16µM, TDP1 cell noCPT inconclusive
Cc1ccc(N2NC3(CCN(C(N)=O)CC3)NC2=O)cc1	HT1080 IDH1KD tx 6.5µM, HT1080NT lethal 5.8µM
COc1ccccc1NC(=S)NC1CCC(CC2CCC(NC(=S)Nc3ccccc3OC)CC2)CC1 (centres undefined)	TDP1 cell CPT 10.3µM, TDP1 cell noCPT 13µM
Cc1nc(SC2CC(=O)N(c3cc(Cl)cc(Cl)c3)C2=O)nc2c1CCCC2 (centres undefined)	TDP1 cell CPT 21µM, TDP1 cell noCPT inconclusive
c1ccc(-c2nc(N3CCCCCC3)c3ccccc3n2)nc1	HT1080 IDH1KD tx inconclusive, TDP1 cell CPT 2.1µM, TDP1 cell noCPT 2.3µM, IL1B secr inh -84
COc1ccccc1C(=O)NCC(=O)N1CCN(c2ncccn2)CC1	none
CCCCC(=O)N1CC(=O)Nc2ccc(F)cc2C1c1ccc(F)cc1 (centres undefined)	TDP1 cell CPT inconclusive, TDP1 cell noCPT inconclusive

High-throughput results deposited in PubChem by National Center for Advancing Translational Sciences (NCATS).
